# Measurements taken from ChEMBL document CHEMBL4513149, “CO-ADD screening of MMV (CH) - MMV compounds” (2021).
# Measured potencies and affinities stand elsewhere.
# How the values were obtained:
# Staphylococcus aureus = details: Concentration 20 uM; ASSAY_TEST Inhibition of Bacterial Growth; detection method Absorption (OD600); MEDIA CAMHB; plate type 384well; NBS; CORNING #3640; time 18 hr
# Escherichia coli = details: Concentration 20 uM; ASSAY_TEST Inhibition of Bacterial Growth; detection method Absorption (OD600); MEDIA CAMHB; plate type 384well; NBS; CORNING #3640; time 18 hr
SMILES,Inhibition (Staphylococcus aureus) [%],Inhibition (Escherichia coli) [%]
CCc1cc(=O)n(C)c(SC(C)C(=O)Nc2ccc(F)cc2)n1 (stereo not drawn),4.54,4.12
O=C(NCc1ccoc1)N1CCN(Cc2ccc3c(c2)OCO3)CC1,17.61,3.25
Cc1ccc(S(=O)(=O)N2CCN(C(=O)c3cc(-c4ccccc4)n[nH]3)CC2)cc1,1.4,11.29
COc1ccc(-c2cnc3cnc(-c4cccc(OC(C)C)c4)cn23)cc1,6.79,4.77
CNC(=O)C1Cc2c([nH]c3cc(Cl)ccc23)C2(CCN(CCc3ccccc3)CC2)N1 (stereo not drawn),24.47,9.53
Cc1nn2c(O)c3c(nc2c1-c1ccc(F)cc1)CCCC3,17.1,16.25
CC(C)(CN)c1nc(-c2ccc(Cl)c(O)c2)c(-c2ccnc(N)n2)[nH]1.O=C(O)C(F)(F)F.O=C(O)C(F)(F)F,18.2,12.46
CNC(=O)CNc1nc(-c2ccccn2)nc2scc(-c3ccccc3)c12,11.27,6.67
Clc1ccc(CN2CCN(C3=NCCN3)CC2)cc1Cl,14.27,4.2
